# The list is not random: actives were taken first. Their share in the collection is about 12%.
# HP1b chromo inh = blocks HP1-beta chromodomain binding to methylated histone tails. P83916. Potency, µM (doses to about 114 µM), inactives show at the highest dose activity change, negative = inhibition, most hits filed as inhibitors. AlphaScreen HP1-beta / biotin-H3K9me3 peptide binding. 390,000 tested, 0.56% active; note: nearly all actives have a fitted effect of over 70% in size
#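 AlphaScreen: HP1-beta (50 nM) preformed 30 min with biotin-H3(1-18)K9me3 peptide (50 nM) in PBS pH 7.4, 0.01% Tween-20. Compound added for 30 min at RT, then streptavidin donor/nickel chelate acceptor beads (10 ug/mL) for 30 min.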
# JMJD2A Tudor inh = blocks the human JMJD2A Tudor domain; AlphaScreen JMJD2A-Tudor / H3K4me3 peptide binding; Potency, µM (doses to about 114 µM), without a hit: top-dose activity change, negative = inhibition, hits mostly inhibitors; O75164; 390,000 tested, 4.4% active; note: % is set by controls: 0 for no effect and ±100 for the full control effect; nearly all actives have a fitted effect of over 50% in size
# TDP1 inh = blocks human tyrosyl-DNA phosphodiesterase 1 | recombinant TDP1, AlphaScreen DNA substrate cleavage | Q9NUW8 | Potency, µM (series often up to 130 µM), for inactives: at the top dose activity change, negative = inhibition, most hits filed as inhibitors | 350,000 tested, 0.28% active; note: % is set by controls: 0 for no effect and ±100 for the full control effect; nearly all actives have a fitted effect of over 40% in size
#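 Signal: AlphaScreen proximity between streptavidin donor and anti-FITC acceptor beads on intact substrate. Reaction: Tdp1 1 nM, substrate 15 nM final, 5 min RT after 15 min compound preincubation.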
# G9a block = G9a (human) methyltransferase inhibition; AID 504332; 350,000 tested, 8.8% active; Potency, µM (doses to about 102 µM), inactives show top-dose activity, negative = inhibition, usual class: inhibitors; Q96KQ7; G9a H3K9 monomethylation, AlphaScreen, 2 h; note: % is set by controls: 0 for no effect and ±100 for the full control effect; nearly all actives have a fitted effect of over 75% in size
#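 AlphaScreen read-out: biotin-H3K9 peptide (500 nM) methylation by 20 nM enzyme with 20 uM SAM, 2 h at room temperature after 15 min compound preincubation; anti-monomethyl H3K9 antibody plus donor/acceptor beads, 10 min dark.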
# BAZ2B inh = BAZ2B (human) inhibition. Q9UIF8. AlphaScreen BAZ2B-H3K14Ac peptide displacement. 360,000 tested, 4.4% active. Potency, µM (series often up to 114 µM), without a hit: at the highest dose activity change, negative = inhibition, usual class: inhibitors; note: % is set by controls: 0 for no effect and ±100 for the full control effect; nearly all actives have a fitted effect of over 60% in size
#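 AlphaScreen displacement: compounds (up to 110uM) incubated 30 min at room temperature with a preformed 50 nM BAZ2B/50 nM biotinylated H3K14Ac peptide complex in PBS pH 7.4 with Tween-20. Donor and acceptor beads at 10 ug/mL final added, 20 min light-protected before reading.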
# Sfp PPTase inh = blocks B. subtilis Sfp PPTase activity | Q9F4F7 | Biochemical Sfp PPTase activity, qHTS | Potency, µM, for the others: largest response in the series, negative = inhibition, most hits filed as inhibitors | 310,000 tested, 3.5% active | AID 1490;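 note: the enzyme is Sfp with the accession as filed and its product quenches rhodamine fluorescence; 0% = enzyme reaction without inhibitor and -100% = no enzyme wells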
#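 After 15 min at room temperature with compound, 15 nM Sfp received 5 uM rhodamine-CoA plus 12.5 uM BHQ-2-ybbR (50 mM Hepes pH 7.6, 10 mM MgCl2). Rate came from the fluorescence difference over 30 min, ex 525/em 598 nm.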
# * hit, by the source's call; ? = inconclusive; . = no result shown; [ ] = remark or other dose. Calls come from the whole dose curve; as a rule, active = well fitted curve in the direction sought with a large enough effect; inconclusive = small, poorly fitted or top-dose-only effect, or another doubt; inactive = no such curve, though single readings can be large; an effect the other way counts as inactive or inconclusive. Potency is the fitted concentration of half-maximal effect.
SMILES,HP1b chromo inh,JMJD2A Tudor inh,TDP1 inh,G9a block,BAZ2B inh,Sfp PPTase inh
CCOc1ccc(S(=O)(=O)N2CCOCC2)cc1NC(=O)Cc1c(F)cccc1Cl,51%,-4%,.,-21%,-4%,.
C#CCOCCOCCOCCNc1nc(N2CCN(C(=O)[C@H](CCCN=C(N)N)n3cc(C(N)[C@@H](C)CC)nn3)CC2)nc(N2CCN(C(=O)[C@H](CCCCN)n3cc([C@@H](N)[C@H](C)CC)nn3)CC2)n1 (some centres undefined),35%,-30%,3%,.,.,.
CC1CCc2c(sc(NC(=O)C3c4ccccc4Oc4ccccc43)c2C#N)C1 (centres undefined),17%,-23%,2%,-1%[59 µM],-12%,.
COc1ccc(C2=CC(c3cccc(C)c3)n3nnnc3N2)cc1 (centres undefined),78%,-22%,4%,?,1%,.
COc1cc(/C=N/NS(=O)(=O)c2ccc(C)cc2)ccc1OCc1cccc(C(=O)O)c1,21%,-21%,2%,4%,-20%,9%
Cc1ccc(C)n1-c1ccc(-c2nnco2)cc1,.,.,-8%,45µM*,-36%,2%
Oc1ccc(C(=S)N2CCCCC2)cc1,-21%,-15%,5%,45µM*,0%,50µM*
CC(=O)NCc1ccc(S(=O)(=O)N2CCN(c3ccccn3)CC2)cc1,26%,-6%,0%,?,5%,8%
CCCCS(=O)(=O)c1oc(-c2cccs2)nc1S(=O)(=O)c1ccc(F)cc1,42%,-13%,6%,?,-2%,.
Cc1cc(C)c(C)c(C(=O)CSc2nnc(C)c(=O)[nH]2)c1C,.,.,2%,50µM*,-5%,?
N#Cc1ccccc1N1CCN(C(=O)c2ccc(NC(=O)c3ccc(Br)o3)cc2)CC1,-27%,56µM*,.,14%[2.33 µM],50µM*,.
O=C(O)CC(C(=O)Nc1ccc(F)cc1)C1CCCO1 (centres undefined),0%,-11%,.,-4%[59 µM],-1%,12%
Cc1cccc(Oc2ccc(NC(=O)c3ccccc3C(=O)O)cc2)c1C,27%,-21%,5%,?,?,3%
CCCCN(C(=O)CSCC(=O)Nc1cccc(C)c1)c1c(N)n(CCCC)c(=O)[nH]c1=O,21%,-8%,-4%,20µM*,17%,.
CC(=O)c1cccc(S(=O)(=O)N2CCC(C(=O)NC3CCCC3)CC2)c1,30%,-6%,-7%,-1%[0.501 µM],?,.
COC(=O)N/N=C/C1=C[N+](=O)c2ccccc2[N+]1=O,.,.,-14%[56.1 µM],-34%[2.33 µM],.,19%
CNCCOc1ccccc1C(C)(C)C,-44%,3.2µM*,2%,13µM*,?,?
COc1ccc2c(=O)cc(C(=O)O)oc2c1,36%,-10%,0%,56µM*,-22%,6%
Cc1ccc(S(=O)(=O)Cc2sc3ccccc3[n+]2C)cc1,14%,22µM*,3%,45µM*,50µM*,-4%
COc1ccc(S(=O)(=O)Nc2ccc(-n3cccc3)cc2)cc1,45µM*,56µM*,12%,50µM*,71µM*,-15%
CC(C)CNC(=O)C(=O)NNC(=O)c1ccco1,12%,-14%[11.4 µM],2%,11µM*,?,4%
O=C(Cn1nnc(-c2ccccc2)n1)NNC(=O)c1ccccc1,?,-11%,-1%,40µM*,-18%,-27%
C=CCOc1ccc(C(=O)/C=C2/C(=O)Nc3ccccc32)cc1,36%,-17%,.,?,-39%,13%
O=C(Nc1cccc(S(=O)(=O)N2CCCC2)c1)c1cccc(OC(F)F)c1,31%,-10%,1%,-36%,-9%,.
Nc1nc(-c2ccc3c(c2)CCCC3)c(CC(=O)O)s1,22%,-20%,.,50µM*,-5%,-15%
Cc1cc(C)cc(NC(=O)c2ccc(S(=O)(=O)C(F)F)cc2)c1,28%,-9%,2%,50µM*,7%,21%
Cc1ccccc1CN1CCc2nc(Nc3ccc4c(c3)OCCO4)ncc2C1,-11%,35µM*,14%,?,22µM*,.
CCOC(=O)C1=C(C)N(c2ccc(C)cc2)C(=O)/C1=C\c1ccc(O)c(OC)c1,?,8.9µM*,.,.,45µM*,45µM*

# Source: PubChem
